An excerpt weighted towards active compounds, which were near 7.3% of everything screened.
NPC1 prom act – activates the NPC1 promoter; Huh7 NPC1 promoter luciferase reporter, 24 h; Potency, µM (titrated, usually from 9.22 µM), actives largely listed as activators; 320,000 compounds, 2.4% hits; further: nearly all actives have a fitted effect of over 60% in size
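Cells: Huh7 expressing luciferase under the NPC1 promoter, 1500/well. Seeded 2 h, compound added, incubated 24 h at 37 °C. Luciferase reagent, 10 min ambient, then luminescence.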
SMN2 splice enh – increases expression of the SMN2 splice variant; HEK293 SMN2-luciferase splicing reporter, luminescence, 30-36 h; 210,000 compounds, 2.8% hits; AID 1458; Potency, µM (top dose mostly 46.1 µM), hits mostly activators; further: nearly all actives have a fitted effect of over 55% in size
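HEK293 cells carry an SMN2 […]–luciferase reporter in which exon 7 inclusion puts luciferase in frame. Cells were plated 10-12 h before compound addition, then incubated 30-36 h at 37C. ONE-Glo luminescence was read; sodium butyrate at 4.5 mM final served as control.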
Rab9 prom act – activators of Rab9 promoter | Huh7 Rab9 promoter-luciferase reporter, luminescence, 24 h | 320,000 compounds, 2.8% hits | Potency, µM (titrated, usually from 9.22 µM), usual class: activators; further: nearly all actives have a fitted effect of over 60% in size
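Luciferase signal after 10 min detection reagent at ambient indicates Rab9 promoter upregulation; stably transfected Huh7 cells were treated 24 h with compound in DMSO at 37 °C, 5% CO2.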
FLuc modulator – counter-screen for miR-21 project: firefly luciferase inhibitors or activators | P08659 | purified FLuc, Km substrates, luminescence inhibition | Potency, µM (titrated, usually from 57.5 µM), actives largely listed as inhibitors | 360,000 compounds, 6.9% hits; further: nearly all actives have a fitted effect of over 55% in size
Target sequence (P08659 whole entry, looked up): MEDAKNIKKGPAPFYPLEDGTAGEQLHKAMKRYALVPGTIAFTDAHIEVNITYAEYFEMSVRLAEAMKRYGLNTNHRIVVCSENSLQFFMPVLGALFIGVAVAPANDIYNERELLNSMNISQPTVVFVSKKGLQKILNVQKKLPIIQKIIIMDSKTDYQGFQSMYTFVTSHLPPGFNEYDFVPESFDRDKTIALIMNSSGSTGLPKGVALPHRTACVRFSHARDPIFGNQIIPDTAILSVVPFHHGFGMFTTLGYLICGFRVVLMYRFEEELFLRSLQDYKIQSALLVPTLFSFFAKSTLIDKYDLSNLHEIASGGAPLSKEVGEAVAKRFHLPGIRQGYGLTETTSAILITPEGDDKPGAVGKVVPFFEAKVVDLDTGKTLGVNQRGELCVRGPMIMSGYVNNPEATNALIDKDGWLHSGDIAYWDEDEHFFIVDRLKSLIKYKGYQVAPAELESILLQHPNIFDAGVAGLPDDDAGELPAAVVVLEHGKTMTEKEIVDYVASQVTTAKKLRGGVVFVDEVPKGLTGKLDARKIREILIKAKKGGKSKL
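Purified P. pyralis luciferase, 10 nM final, with Km-level 10 uM D-luciferin and 10 uM ATP in 50 mM Tris acetate pH 7.5, 10 mM Mg acetate, 0.01% Tween-20, 0.05% BSA; 6-point qHTS titration about 60 µM downward; luminescence read.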
ELG1 genotoxic – genotoxicity induction in ELG1-luciferase HEK293T cells; HEK293T ELG1-luciferase reporter, luminescence, 16 h; Potency, µM (doses to about 46 µM), usual class: activators; 330,000 compounds, 1.3% hits; AID 504466; further: nearly all actives have a fitted effect of over 60% in size
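ELG1-luciferase HEK293T cells, 2,000/well; compound pinned in; 16 hr, 37 °C, 5% CO2; ONE-Glo, 30 min RT; luminescence on CCD imager.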
p53 reactivation – restores transcriptional activity of mutant p53; H1299 p53-A138V BP100-luciferase reporter, luminescence, 24 h; Potency, µM (top dose mostly 92.2 µM), usual class: activators; 320,000 compounds, 0.063% hits; further: nearly all actives have a fitted effect of over 45% in size
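p53-null H1299 cells stably carrying temperature-sensitive p53-A138V and a BP100-luciferase reporter were pinned with compounds (4-point, 1:5 series) and held 24 hrs at 37 deg C. Luminescence was read 10 min after detection reagent.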
Hits are given with their value; – = inactive; ? = inconclusive; · = not tested or not shown; [ ] = remark or other dose. The call rests on the fitted dose curve; in most records, active means well fitted curve in the direction sought with a large enough effect; inconclusive means small, poorly fitted or top-dose-only effect, or another doubt; inactive means no such curve, though single readings can be large; an effect the other way counts as inactive or inconclusive.

SMILES	NPC1 prom act	SMN2 splice enh	Rab9 prom act	FLuc modulator	ELG1 genotoxic	p53 reactivation
COc1ccc(-n2ncc3c(NCc4ccc5c(c4)OCO5)ncnc32)cc1	–	–	–	–	?	?
COc1cc(OC)cc(C(=O)NNc2nc3cc4c(cc3s2)OCO4)c1	–	–	–	–	–	–
O=C(/C=C/c1ccc(Cl)cc1)N1CCN(c2ncccn2)CC1	–	–	–	?	–	–
Cc1cc(Cc2cc(C)c(N)cc2N)c(N)cc1N	·	–[9.22 µM]	·	·	·	·
O=c1c(CCc2ccccc2)nc2cnc(N3CCNCC3)nc2n1CCc1ccccc1	·	–	·	·	·	·
O=C(CSc1nc(-c2ccc(Cl)cc2)cs1)Nc1cccc([N+](=O)[O-])c1	–	–	–	9.5µM	–	?
Cc1c(OCC(F)(F)F)ccnc1CSc1nc2ccccc2[nH]1	?	–	?	12µM	–	–
CC(C)(C)c1ccc(OC(=O)c2ccccc2)cc1	–	·	–	2.4µM	–	–
C=CCNc1nc(-c2ccc(Cl)cc2)cs1	2.8µM	25µM	2µM	1.3µM	–	?
CC(C)(C)n1cnc2cc(NCc3ccc(Br)cc3)ccc21	3.5µM	·	2µM	6.7µM	?	?
COc1ccc(-c2cc(C(=O)Nc3cnn(Cc4ccc(F)cc4)c3)no2)cc1OC	·	–	·	–	·	·
Cc1sc2ncnc(N/N=C/c3ccccc3O)c2c1C	–	–	–	21µM	?	?
CCOC(=O)c1cc(-c2cccs2)nc2c1c(C)nn2-c1ccccn1	–	–	–	?	–	–
CC(C)c1ccc(NC(=O)c2cc3sc(Cl)cc3n2C)cc1	·	–	·	3.4µM	·	·
COc1ccc([C@]23Cc4ccccc4C(O2)C2=C(O3)C(=O)c3ccccc3C2=O)cc1	–[1.84 µM]	·	–[1.84 µM]	?	·	·
COc1ccc(-c2nnc(-c3ccc(N)cc3)o2)cc1	?	13µM	?	3.4µM	7.3µM	–
COc1ccc(-c2noc(-c3cc4ccccc4oc3=O)n2)cc1	–	–	–	–	–	–
CC(=O)c1ccc(OCC(=O)Nc2ccc3nc(C)sc3c2)cc1	–	–	–	–	–	–
CN(Cc1ccsc1)C(=O)CCc1nnc(CCCc2ccccc2)o1	–	·	3.2µM	13µM	?	–
COc1cc2ccccc2cc1C(=O)Nc1ccc(O)cc1	1.41µM	·	2µM	1.07µM	10.3µM	?
O=C(O)C(O)C(O)(Cc1ccc(O)cc1)C(=O)O (stereo unspecified)	·	–	·	·	·	·
CCOCCc1nn2c(=O)cc(COC(=O)CNC(=O)c3ccc(F)cc3)nc2s1	·	·	·	–	·	·
COc1cc(NC(=S)NC(=O)c2ccco2)ccc1NC(=O)C(C)C	–	–	–	?	–	–
O=C(O)c1ccc(CSc2nnc(-c3ccccc3Br)o2)cc1	–	·	–	24µM	–	?
CC(C)(C)OC(=O)N1Cc2ccccc2C[C@H]1C(=O)NCC(=O)Nc1ccc2c(c1)OCCO2	–	·	–	21.3µM	?	–
SMILES	NPC1 prom act	SMN2 splice enh	Rab9 prom act	FLuc modulator	ELG1 genotoxic	p53 reactivation
COc1ccc(-c2noc(-c3ccccc3C(=O)Nc3cccc(OC)c3)n2)cc1	–	–	–	10.7µM	–	–
COc1ccc(C(=O)N=c2sc3ccccc3n2C)cc1OC	2.51µM	17.8µM	2.24µM	10.7µM	?	–
O=C(CSc1nc2ccsc2c(=O)n1Cc1ccc(F)cc1)NCc1ccc(Cl)cc1	·	·	·	–	·	·
Cn1cnc([N+](=O)[O-])c1Sc1nc(N)nc2c1ncn2[C@H]1C[C@H](O)[C@@H](CO)O1	·	–[9.22 µM]	·	·	·	·
Cc1cc(=O)n2nc(N3CCC(C(=O)Nc4c(C)cccc4C)CC3)sc2n1	·	–	·	–	·	·
CCN(CC)S(=O)(=O)c1cccc(C(=O)N/N=C(\C)c2cccs2)c1	3.5µM	11µM	3.2µM	11µM	?	–
Cc1nc(COc2ccccc2Cl)sc1-c1ccnc(N)n1	–	·	–	10.7µM	–	–
C#CCn1cccc(C(=O)Nc2ccc(OC)cc2)c1=O	–	·	–[1.84 µM]	19µM	–	–
O=C(O)CCC(O)=C1S(=O)(=O)OCCOS1(=O)=O	·	–[9.22 µM]	·	·	·	·
CCCc1ccc(-c2csc(NC(=O)C3=COCCO3)n2)cc1	1.1µM	·	1.3µM	·	–	?
CSc1ncnc2c1ncn2[C@@H]1O[C@@H](CO)[C@H](O)O[C@@H]1O	·	–[9.22 µM]	·	·	·	·
CCC(=O)Nc1ccc(C(=O)COC(=O)Cc2ccsc2)cc1	–	·	–	10.7µM	–	–
Cc1nc(-c2cccc(NC(=O)Cc3ccccc3)c2)cs1	–	–	–	?	–	–
Cc1ccc(/C(N)=N/OC(=O)CCC2CCCCC2)cc1	–	–	–	19µM	–	–
CC(=O)Nc1ccccc1OCc1cc(=O)n2c3c(sc2n1)CCCC3	·	–	·	–	·	·
COc1ccc(-c2cn3ccccc3n2)cc1	0.56µM	·	0.4µM	0.76µM	1.3µM	–
CSc1ccccc1C(=O)Nc1ccc2c(c1)CCC2	?	·	–[1.84 µM]	15µM	?	?
COc1ccc(-c2nc(SCC(=O)Nc3c(F)cccc3F)n[nH]2)cc1	–	·	–	12µM	–	–
CCCSc1ncc(Cl)c(C(=O)N2CCN(c3cccc(Cl)c3)CC2)n1	·	–	·	–	·	·
Cc1[nH]c2ccccc2c1/C=N\NC(=O)CNc1ccc2c(c1)OCO2	–	–	–	11µM	–	–
CC(C)(C)n1cnc2cc(NC(=O)c3ccc(Cl)cc3)ccc21	0.56µM	·	0.5µM	4.8µM	2.9µM	·
CCCn1c(C)cc(C(=O)COc2ncnc3sccc23)c1C	2.8µM	11µM	2.2µM	8.5µM	?	?
COCCNC(=O)c1c[nH]c2ccc(S(=O)(=O)N3CCC4(CC3)OCCO4)cc2c1=O	–	–	–	–	–	–
COc1ccc(-c2nc3ccccc3nc2-c2ccccc2)cc1	–	·	–	–	–	–
CCOc1ccc(NC(=O)Cc2ccccc2)cc1	3.55µM	8.91µM	2.82µM	21.3µM	?	?
SMILES	NPC1 prom act	SMN2 splice enh	Rab9 prom act	FLuc modulator	ELG1 genotoxic	p53 reactivation
O=C(CCC1CCCC1)N1CCN(C(=O)c2cccnc2)CC1	–	–	–	–	–	–
CC1CC[C@@]2(C(=O)O)CCC3(C)C(=CCC4[C@]5(C)CC(O)C(O)[C@](C)(CO)C5C(O)C[C@@]43C)C2C1C (stereo partly specified)	·	–	·	·	·	·
CCCCn1c(/C=C/c2ccco2)nc2ccccc21	–	15.8µM	–	13.5µM	–	?
CN(C)c1ccnc(Nc2ccc(O)cc2)c1C#N	–	–	–	–	–	–
COc1ccc(-n2nc(C(=O)NCC(=O)N3CCN(c4cccc(Cl)c4)CC3)c3ccccc3c2=O)c(OC)c1	–	·	–	7.6µM	–	–
COc1cccc(N=Nc2ccc(O)c3ncccc23)c1	–	·	–	6µM	?	?
COC(=O)C(Cc1ccc(O)cc1)NC(=O)c1ccc2c(c1)OCCO2 (stereo unspecified)	–	·	–	1.3µM	?	–
Cc1nc2nc(SCC(=O)NC3CCC(C)CC3)nn2c(C)c1Cc1ccccc1 (stereo unspecified)	·	·	·	–	·	·
O=C(O)Cc1sc(-c2ccc(Cl)cc2)nc1-c1ccccc1	–	–	–	17µM	–	–

Source: PubChem
